# Laboratory results: PubChem BioAssay (NCI)
# The panel holds about 83,000 compounds, 20% with a hit somewhere; the sample as a whole holds those more often.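 Cell lines were cultured in 96-well plates, exposed to a single compound concentration, and assessed for percent growth 48 hours later.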 Values without a mark were called inactive. Calls of active or inactive are those of the source. How the source made its calls: active means growth percent below 10; inactive means the rest.
# Assays:
# Assay in all cases: NCI-60 one-dose screen, 48 h (100 = growth as untreated, 0 = no growth, -100 = all killed)
# SK-MEL-2 melanoma = tested on: SK-MEL-2 melanoma
# EKVX NSCLC = conditions: 10 µM unless noted
# SN12C renal = conditions: 10 µM unless noted
# UO-31 renal = tested on: UO-31 renal
# TK-10 renal = tested on: TK-10 renal
# ACHN renal = tested on: ACHN renal
# CAKI-1 renal = tested on: CAKI-1 renal
# A498 renal = tested on: A498 renal
# CCRF-CEM leukemia = conditions: 10 µM unless noted
# MOLT-4 leukemia = tested on: MOLT-4 leukemia
structure (smiles),measurement,setting,value
CCOC(=O)/C=C/c1ccc([N+](=O)[O-])o1,growth,SK-MEL-2 melanoma; 10 µM unless noted,85.3%
same,growth,EKVX NSCLC,107%
same,growth,SN12C renal,85.5%
same,growth,UO-31 renal; 10 µM unless noted,38.5%
same,growth,TK-10 renal; 10 µM unless noted,40.7%
same,growth,ACHN renal; 10 µM unless noted,9.88% (active)
same,growth,CAKI-1 renal; 10 µM unless noted,9% (active)
same,growth,A498 renal; 10 µM unless noted,102%
same,growth,CCRF-CEM leukemia,7.26% (active)
same,growth,MOLT-4 leukemia; 10 µM unless noted,-3.02% (active)
CCC(=O)Sc1ccccc1C(=O)Nc1ccc(Cl)cc1,growth,SK-MEL-2 melanoma; 10 µM unless noted,133%
same,growth,EKVX NSCLC,29.5%
same,growth,SN12C renal,49.5%
same,growth,UO-31 renal; 10 µM unless noted,61.6%
same,growth,TK-10 renal; 10 µM unless noted,69.4%
same,growth,ACHN renal; 10 µM unless noted,73.2%
same,growth,CAKI-1 renal; 10 µM unless noted,31.9%
same,growth,A498 renal; 10 µM unless noted,36.8%
same,growth,CCRF-CEM leukemia,27.1%
same,growth,MOLT-4 leukemia; 10 µM unless noted,30.9%
Cc1ccc(N=C=C(c2ccccc2)c2ccccc2)cc1,growth,SK-MEL-2 melanoma; 10 µM unless noted,97.5%
same,growth,EKVX NSCLC,90.6%
same,growth,SN12C renal,79.2%
same,growth,UO-31 renal; 10 µM unless noted,80.3%
same,growth,TK-10 renal; 10 µM unless noted,112%
same,growth,ACHN renal; 10 µM unless noted,102%
same,growth,CAKI-1 renal; 10 µM unless noted,81.6%
same,growth,A498 renal; 10 µM unless noted,126%
same,growth,CCRF-CEM leukemia,1.63% (active)
same,growth,MOLT-4 leukemia; 10 µM unless noted,-1.03% (active)
O=C1C=CC(=O)N1C1c2ccccc2-c2ccccc21,growth,SK-MEL-2 melanoma; 10 µM unless noted,100%
same,growth,EKVX NSCLC,105%
same,growth,SN12C renal,94.2%
same,growth,UO-31 renal; 10 µM unless noted,75.5%
same,growth,TK-10 renal; 10 µM unless noted,51.4%
same,growth,ACHN renal; 10 µM unless noted,57.8%
same,growth,CAKI-1 renal; 10 µM unless noted,55.7%
same,growth,A498 renal; 10 µM unless noted,93.8%
same,growth,CCRF-CEM leukemia,30.4%
same,growth,MOLT-4 leukemia; 10 µM unless noted,33.8%
COc1ccc(-c2cscc2N)cc1,growth,SK-MEL-2 melanoma; 10 µM,95.1%
same,growth,SK-MEL-2 melanoma; 100 µM,24.6%
same,growth,EKVX NSCLC,51.4% [100 µM]
same,growth,UO-31 renal; 10 µM,78%
same,growth,UO-31 renal; 100 µM,27%
same,growth,TK-10 renal; 10 µM,101%
same,growth,TK-10 renal; 100 µM,74.4%
same,growth,ACHN renal; 10 µM,54.7%
same,growth,ACHN renal; 100 µM,40.7%
same,growth,CAKI-1 renal; 10 µM,70.9%
same,growth,CAKI-1 renal; 100 µM,29.2%
same,growth,A498 renal; 10 µM,83.3%
same,growth,A498 renal; 100 µM,80.6%
same,growth,CCRF-CEM leukemia,31.3% [100 µM]
same,growth,MOLT-4 leukemia; 10 µM,66.4%
same,growth,MOLT-4 leukemia; 100 µM,38.6%
Nc1nc(N)c2c(ccc3c2ccn3Cc2cccc([N+](=O)[O-])c2)n1,growth,SK-MEL-2 melanoma; 10 µM unless noted,-92% (active)
same,growth,EKVX NSCLC,-93.8% (active)
same,growth,SN12C renal,-83.6% (active)
same,growth,UO-31 renal; 10 µM unless noted,-95.5% (active)
same,growth,TK-10 renal; 10 µM unless noted,-92.4% (active)
same,growth,ACHN renal; 10 µM unless noted,-97% (active)
same,growth,CAKI-1 renal; 10 µM unless noted,-96.1% (active)
same,growth,A498 renal; 10 µM unless noted,-89.5% (active)
same,growth,CCRF-CEM leukemia,24%
same,growth,MOLT-4 leukemia; 10 µM unless noted,46.2%
O=C(/C=C\c1cc(Br)ccc1O)/C=C/c1cc(Br)ccc1O,growth,SK-MEL-2 melanoma; 10 µM unless noted,-63.1% (active)
same,growth,EKVX NSCLC,8.88% (active)
same,growth,SN12C renal,-55.4% (active)
same,growth,UO-31 renal; 10 µM unless noted,-72.9% (active)
same,growth,TK-10 renal; 10 µM unless noted,-20% (active)
same,growth,ACHN renal; 10 µM unless noted,-59.8% (active)
same,growth,CAKI-1 renal; 10 µM unless noted,-2.63% (active)
same,growth,A498 renal; 10 µM unless noted,-70.1% (active)
same,growth,MOLT-4 leukemia; 10 µM unless noted,0.164% (active)
O=C(/C=C/C=C/c1ccccc1)c1ccco1,growth,SK-MEL-2 melanoma; 10 µM unless noted,103%
same,growth,EKVX NSCLC,112%
same,growth,SN12C renal,99.8%
same,growth,UO-31 renal; 10 µM unless noted,62.6%
same,growth,TK-10 renal; 10 µM unless noted,128%
same,growth,ACHN renal; 10 µM unless noted,107%
same,growth,CAKI-1 renal; 10 µM unless noted,97.3%
same,growth,A498 renal; 10 µM unless noted,106%
same,growth,CCRF-CEM leukemia,30.2%
NC(=O)/C=C/C(=O)c1c(Cl)cccc1Cl,growth,SK-MEL-2 melanoma; 10 µM unless noted,-67.4% (active)
same,growth,EKVX NSCLC,-36.4% (active)
same,growth,SN12C renal,-90.2% (active)
same,growth,UO-31 renal; 10 µM unless noted,-86.4% (active)
same,growth,TK-10 renal; 10 µM unless noted,-83.7% (active)
same,growth,ACHN renal; 10 µM unless noted,-76.3% (active)
same,growth,CAKI-1 renal; 10 µM unless noted,-86.9% (active)
same,growth,A498 renal; 10 µM unless noted,-58.4% (active)
same,growth,CCRF-CEM leukemia,-33.9% (active)
same,growth,MOLT-4 leukemia; 10 µM unless noted,-26.3% (active)
CC(=O)C(=Cc1ccc(C=C(C(C)=O)C(C)=O)cc1)C(C)=O,growth,SK-MEL-2 melanoma; 10 µM unless noted,70.8%
same,growth,EKVX NSCLC,94.2%
same,growth,SN12C renal,17.4%
same,growth,UO-31 renal; 10 µM unless noted,-12.2% (active)
same,growth,ACHN renal; 10 µM unless noted,-33.5% (active)
same,growth,CAKI-1 renal; 10 µM unless noted,-50.7% (active)
same,growth,A498 renal; 10 µM unless noted,94.1%
same,growth,CCRF-CEM leukemia,-5.86% (active)
same,growth,MOLT-4 leukemia; 10 µM unless noted,6.74% (active)
CN(C)c1ccc(C(=C2C=CC(=[N+](C)C)C=C2)c2ccc(N(C)C)cc2)cc1 (tested in a mixture with another compound),growth,SK-MEL-2 melanoma; 10 µM unless noted,-66.9% (active)
same,growth,EKVX NSCLC,-35.6% (active)
same,growth,SN12C renal,-48.3% (active)
same,growth,UO-31 renal; 10 µM unless noted,-80.8% (active)
same,growth,ACHN renal; 10 µM unless noted,-98.6% (active)
same,growth,CAKI-1 renal; 10 µM unless noted,-43.7% (active)
same,growth,A498 renal; 10 µM unless noted,-93.2% (active)
same,growth,MOLT-4 leukemia; 10 µM unless noted,-23.7% (active)
COC(=O)c1nc(=S)[nH]c(C(=O)OC)c1C(=O)c1ccc2ccccc2c1,growth,SK-MEL-2 melanoma; 10 µM unless noted,104%
same,growth,EKVX NSCLC,103%
same,growth,SN12C renal,97.2%
same,growth,UO-31 renal; 10 µM unless noted,81%
same,growth,ACHN renal; 10 µM unless noted,101%
same,growth,CAKI-1 renal; 10 µM unless noted,86.2%
same,growth,A498 renal; 10 µM unless noted,119%
same,growth,CCRF-CEM leukemia,102%
same,growth,MOLT-4 leukemia; 10 µM unless noted,103%
